Records with an inconclusive call do not appear. Activity calls are given as the source filed them. Unless noted, calls follow the shape of the dose curve; as a rule, active = well fitted curve in the direction sought with a large enough effect; inconclusive = small, poorly fitted or top-dose-only effect, or another doubt; inactive = no such curve, though single readings can be large; an effect the other way counts as inactive or inconclusive.

Data on 6 compounds can be found in PubChem BioAssay (NCATS).

Test [1] concerns the target Glucocorticoid receptor (Homo sapiens) (UniProt P04150). Briefly: qHTS assay for small molecule agonists of glucocorticoid receptor signaling (AID 588532; active = well fitted curve in the direction sought with a large enough effect in the signal ratio, with a control signal flat; the % refers to the signal ratio;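 also: 100% = dexamethasone at 0.1 µM and 0% = DMSO only wells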). The settings on record: HeLa MMTV-bla, beta-lactamase ratio, agonist, 18 h; stronger effect = higher value; percent of dexamethasone control, DMSO zero. The method in brief:
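Cells were plated and rested 3-5 h at 37 C, compounds were added in titration and incubated 18 h, then CCF4 substrate was loaded for 2 h at RT before reading blue/green fluorescence. EC50 came from Hill-equation fitting.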
On the technique in general: Quantitative high-throughput screening tests each substance at several concentrations.

Test [2] shares this target. Nature of the test: qHTS assay for small molecule antagonists of glucocorticoid receptor signaling (AID 588533; active = well fitted inhibition curve with a large enough effect in the signal ratio, with a control signal flat, not every such curve was filed as active; the % refers to the signal ratio;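 also: cells stimulated with 2 nM dexamethasone as agonist; % is scaled to controls: 0 for no effect and ±100 for the full control effect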). The settings on record: HeLa MMTV-bla, GRE beta-lactamase ratio, antagonist mode, 18 h; series mostly up to 76.8 µM. The method in brief: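 Antagonist-mode qHTS: compound titrations added to GRE-bla HeLa cells, then dexamethasone 2 nM final; 18 h, 37 C. CCF4 FRET fluorescence normalized to dexamethasone and DMSO; IC50 from Hill fit.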

Test [3] is described as follows: qHTS assay for small molecule antagonists of peroxisome proliferator-activated receptor delta signaling (AID 588535).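 Also: cells co-treated with a PPAR-delta agonist as stimulator during compound exposure.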 The note with it: HEK293T PPARd-UAS-bla, beta-lactamase FRET ratio, 18 h; 460 nm channel. The method in brief: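 Cells were seeded at 4000 per well in assay medium containing 2% charcoal/dextran FBS and held 5 hrs at 37 C. Compounds were then added for 18 hrs. CCF4 substrate was applied for 2 hrs at room temperature before fluorescence reading.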

The target of test [4] is Peroxisome proliferator-activated receptor gamma (Homo sapiens) (UniProt P37231). Nature of the test: qHTS assay for small molecule agonists of peroxisome proliferator-activated receptor gamma signaling (AID 588536; active = well fitted curve in the direction sought with a large enough effect in the signal ratio, with a control signal flat, not every such curve was filed as active; the % refers to the signal ratio;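 also: 0% = DMSO basal wells and 100% = rosiglitazone at 2 µM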). The settings on record: HEK293 PPARg-UAS-bla, beta-lactamase ratio, 16 h, percent of rosiglitazone response, DMSO as zero; series mostly up to 76.7 µM. The method in brief:
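HEK293 UAS-bla reporter line, 1% charcoal/dextran FBS; titration, 16 h, 37 C; CCF4 loading 2 h RT; fluorescence 460/530 nm. Normalized to rosiglitazone 2 uM = 100%, DMSO = 0%.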

The target is the same in test [5]. Nature of the test: qHTS assay for small molecule antagonists of peroxisome proliferator-activated receptor gamma signaling (AID 588537; active = well fitted inhibition curve with a large enough effect in the signal ratio, with a control signal flat, not every such curve was filed as active; the % refers to the signal ratio;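 also: reporter cells co-stimulated with 50 nM rosiglitazone agonist during compound treatment; % of control where 0% means no effect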). The note with it: HEK293 PPARg-UAS-bla, beta-lactamase ratio, antagonist mode; series mostly up to 76.8 µM. The method in brief: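 Step one: plate 3000 HEK293 UAS-bla cells per well in medium with 1% stripped serum and hold 6-6.5 h at 37 C. Step two: add compound and 50 nM agonist for 16 h. Step three: CCF4 loading, fluorescence read.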

Test [6] can be described thus: qHTS assay for small molecule agonists of retinoid X receptor alpha signaling (AID 588544). The settings on record: HEK293T RXRa-UAS-bla, beta-lactamase reporter, 18 h; 530 nm emission.
The target in test [7] is Thyroid hormone receptor beta (Homo sapiens) (UniProt P10828). Nature of the test: qHTS assay for small molecule agonists of thyroid hormone receptor beta signaling (AID 588545; calls by dose curve;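 also: 0% = DMSO only and 100% = 10 nM T3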). The note with it: TR-UAS-bla GripTite HEK 293, beta-lactamase ratio, agonist mode, 18 h; series mostly up to 76.7 µM. The method in brief: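 Stimulation of a TR-driven beta-lactamase reporter was quantified in GripTite HEK 293 cells. Compound series ran for 18 hrs; curves were normalized to T3 and DMSO controls and fitted to yield EC50.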
Thyroid hormone receptor beta (Homo sapiens), sequence (P10828 whole entry, looked up): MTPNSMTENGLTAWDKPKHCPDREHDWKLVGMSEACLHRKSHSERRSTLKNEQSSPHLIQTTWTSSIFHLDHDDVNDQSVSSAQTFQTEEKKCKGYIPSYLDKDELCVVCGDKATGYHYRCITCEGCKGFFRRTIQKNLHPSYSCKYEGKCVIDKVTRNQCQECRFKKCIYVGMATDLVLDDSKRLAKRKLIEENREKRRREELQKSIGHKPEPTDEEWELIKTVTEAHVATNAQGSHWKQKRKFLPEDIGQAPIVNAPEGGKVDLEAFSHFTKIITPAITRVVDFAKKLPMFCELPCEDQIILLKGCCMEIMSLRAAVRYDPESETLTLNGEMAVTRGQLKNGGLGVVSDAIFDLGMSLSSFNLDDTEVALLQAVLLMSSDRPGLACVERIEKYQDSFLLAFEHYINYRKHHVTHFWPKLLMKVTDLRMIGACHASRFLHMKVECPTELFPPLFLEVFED

Test [8] can be described thus: qHTS assay for small molecule antagonists of retinoid X receptor alpha signaling (AID 588546; active = well fitted inhibition curve with a large enough effect in the signal ratio, with a control signal flat, not every such curve was filed as active; the % refers to the signal ratio; also: potency is read from the fitted curve at half-maximal effect;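 as to max response: cells stimulated with 9-cis-retinoic acid as agonist; % is scaled to controls: 0 for no effect and ±100 for the full control effect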). The settings on record: HEK293T RXRa-UAS-bla, beta-lactamase ratio, antagonist mode; measured here: W530 green channel, cytotoxicity proxy. The method in brief: (§1)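 Beta-lactamase reporter inhibition, read as CCF4 fluorescence ratio (ex 405, em 460/530 nm) after 2 h at RT. HEK293T UAS-bla cells, 2500/well, were stimulated with 9-cis-RA at 500 or 100 nM final alongside test compound for 18 h at 37 C.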

The target in test [9] is Retinoic acid receptor RXR-alpha (Homo sapiens) (UniProt P19793). Described as above. The settings on record: HEK293T RXRa-UAS-bla, beta-lactamase ratio, antagonist mode. The method in brief: as §1
Retinoic acid receptor RXR-alpha (Homo sapiens), sequence (P19793 whole entry, looked up): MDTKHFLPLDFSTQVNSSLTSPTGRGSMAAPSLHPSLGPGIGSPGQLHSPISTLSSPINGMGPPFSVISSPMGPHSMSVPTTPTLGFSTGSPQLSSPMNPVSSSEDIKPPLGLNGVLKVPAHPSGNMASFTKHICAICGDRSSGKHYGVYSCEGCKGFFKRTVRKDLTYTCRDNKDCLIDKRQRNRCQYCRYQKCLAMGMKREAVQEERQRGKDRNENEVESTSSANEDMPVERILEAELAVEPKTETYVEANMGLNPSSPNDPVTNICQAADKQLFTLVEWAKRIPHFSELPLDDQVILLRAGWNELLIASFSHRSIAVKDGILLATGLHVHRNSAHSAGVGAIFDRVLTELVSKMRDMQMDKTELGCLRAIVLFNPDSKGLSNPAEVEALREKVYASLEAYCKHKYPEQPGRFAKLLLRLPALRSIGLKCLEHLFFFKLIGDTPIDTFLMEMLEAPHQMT
A short description of test [10]: qHTS assay for small molecule activators of the p53 signaling pathway (AID 651743; active = well fitted activation curve with a large enough effect in the signal ratio, not every such curve was filed as active; the % refers to the signal ratio; also: % of control where 0% means no effect). The settings on record: HCT-116 p53RE-bla, beta-lactamase FRET ratio, 16 h; activation: stronger effect = higher value. The method in brief: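 HCT-116 p53RE-bla, 4,000 cells/well; 5 h settle; cpd/DMSO 16 h, 37 C; LiveBLAzer B/G 2 h RT; fluorescence intensity.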
Test [11] can be described thus: qHTS assay for small molecule activators of the nuclear factor-kappa B (NF-kB) signaling pathway (AID 651749; active = well fitted activation curve with a large enough effect in the signal ratio; the % refers to the signal ratio; also: % of control where 0% means no effect). The note with it: NF-kB-bla ME-180 cells, beta-lactamase FRET ratio, 16 h; activation: stronger effect = higher value. The method in brief:
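Incubation lasted 16 hr at 37C in 5% CO2 after 23 nL compound addition to ME-180 NF-kB-bla cells. Activation appears as beta-lactamase-mediated FRET loss.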

The nature of test [12]: qHTS assay for environmental chemicals that activate the Aryl hydrocarbon Receptor (AhR) signaling pathway (AID 651777). Also: % of control where 0% means no effect; nearly all actives have a fitted effect of over 15% in size. The note with it: 1A2-DRE human hepatoma cells, luciferase, 24 h; activation: stronger effect = higher value. The method in brief: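 Following a 24 hr incubation with test chemicals at 37 C and 5% CO2, 1A2-DRE human hepatoma cells received One-Glo reagent; after 30 min at room temperature, luciferase output reflected CYP1A2 induction via AhR.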

A short description of test [13]: qHTS assay for small molecule agonists of the antioxidant response element (ARE) signaling pathway measured by Nrf2-dependant transcriptional activity (AID 720636; active = well fitted curve in the direction sought with a large enough effect in the repeat runs; an effect the other way counts as inactive or inconclusive;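 also: HepG2 cells with an ARE-driven luciferase reporter; % of control where 0% means no effect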). The note with it: ARE-luc HepG2, Nrf2 luciferase reporter, 16 h; series mostly up to 92.4 µM. The method in brief:
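ONE-Glo luminescence, read 30 min after reagent addition at room temperature, reflected ARE reporter activity in HepG2 cells that had been incubated with compound for 16 hr at 37 C in 1% dialyzed FBS.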

Test [14] can be described thus: qHTS assay for small molecule agonists of the antioxidant response element (ARE) signaling pathway measured by Nrf2-dependant transcriptional activity - cell viability counter screen (AID 720653; active = well fitted curve in the direction sought with a large enough effect in the repeat runs; an effect the other way counts as inactive or inconclusive; also: % is scaled to controls: 0 for no effect and ±100 for the full control effect). The settings on record: ARE-bla HepG2 viability, CellTiter-Glo ATP luminescence, 16 h; max response: stronger effect = lower value. The method in brief: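 ARE-bla HepG2 cells treated with compounds for 16 h at 37C; this counter screen measures viability as intracellular ATP by CellTiter-Glo luminescence after 30 min at room temperature.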

Test [15] in a line: qHTS assay for cell viability of HEK293 cells (AID 743288). Also: % is scaled to controls: 0 for no effect and ±100 for the full control effect; nearly all actives have a fitted effect of over 50% in size. The note with it: ATP luminescence (CellTiter-Glo), 18 h; max response: stronger effect = lower value. The method in brief:
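Total intracellular ATP, measured with a luciferase-coupled reagent, indicates the number of viable HEK293 cells. Exposure to test chemicals lasts 18 h at 37 C in 1,536-well format at 2,000 cells/well.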

Test [16] can be described thus: qHTS assay for cell viability of the p53RE-bla HCT-116 cell line (AID 743292). Also: % is scaled to controls: 0 for no effect and ±100 for the full control effect; nearly all actives have a fitted effect of over 55% in size. The settings on record: p53RE-bla HCT-116 viability, ATP luminescence, 16 h; series mostly up to 95 µM. The method in brief:
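After plating at 4,000 cells per well and a 5 h rest at 37 C, HCT-116 cells carrying p53RE-bla received test chemicals in DMSO. Sixteen hours later at 37 C, CellTiter-Glo was added and luminescence recorded following 30 min at room temperature.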

Test [17] addresses Nuclear receptor subfamily 1 group I member 2 (Rattus norvegicus) (UniProt Q9R1A7). Briefly: qHTS assay for small molecule activators of the rat pregnane X receptor (rPXR) signaling pathway (AID 651751; call rule not given here; also: 0% is about no effect). The settings on record: rPXR reporter cells, luciferase (One-Glo), 24 h.
A short description of test [18]: qHTS assay for small molecule activators of the human pregnane X receptor (PXR) signaling pathway (AID 720659; call rule not given here; also: 0% is about no effect). The settings on record: DPX-2 HepG2 CYP3A4-luciferase, 24 h; series mostly up to 92.3 µM.
Test [19] addresses Vitamin D3 receptor (Homo sapiens) (UniProt P11473). Nature of the test: qHTS assay for small molecule agonists of vitamin D receptor signaling (AID 588543; calls by dose curve;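 also: 0% = DMSO basal and 100% = reference agonist control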). The note with it: HEK293T VDR-UAS-bla, beta-lactamase ratio, 16 h; series mostly up to 76.8 µM. The method in brief:
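Agonist-mode beta-lactamase reporter: HEK293T VDR-UAS-bla cells in charcoal-stripped 2% FBS, compound series 16 h 37 C, CCF4 2 h RT. EC50 from Hill fit, scaled against DMSO and 50 nM calcitriol control.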

Test [20] has as its target Peroxisome proliferator-activated receptor alpha (Homo sapiens) (UniProt Q07869). Briefly: qHTS assay for small molecule agonists of the peroxisome proliferator-activated receptor alpha (PPARalpha) signaling pathway (AID 651778). Also: % of control where 0% means no effect. The note with it: PathHunter PPARalpha complementation, chemiluminescence, 6 h; max response: stronger effect = higher value. The method in brief: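 Enzyme-fragment complementation assay in which ligand-bound PPARalpha translocates and forms an active enzyme that generates chemiluminescence. Cells were plated overnight, exposed to compound for 6 hr at 37 C, and then given detection reagent for 60 min at room temperature.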

Glucocorticoid receptor (Homo sapiens), sequence (P04150 whole entry, looked up): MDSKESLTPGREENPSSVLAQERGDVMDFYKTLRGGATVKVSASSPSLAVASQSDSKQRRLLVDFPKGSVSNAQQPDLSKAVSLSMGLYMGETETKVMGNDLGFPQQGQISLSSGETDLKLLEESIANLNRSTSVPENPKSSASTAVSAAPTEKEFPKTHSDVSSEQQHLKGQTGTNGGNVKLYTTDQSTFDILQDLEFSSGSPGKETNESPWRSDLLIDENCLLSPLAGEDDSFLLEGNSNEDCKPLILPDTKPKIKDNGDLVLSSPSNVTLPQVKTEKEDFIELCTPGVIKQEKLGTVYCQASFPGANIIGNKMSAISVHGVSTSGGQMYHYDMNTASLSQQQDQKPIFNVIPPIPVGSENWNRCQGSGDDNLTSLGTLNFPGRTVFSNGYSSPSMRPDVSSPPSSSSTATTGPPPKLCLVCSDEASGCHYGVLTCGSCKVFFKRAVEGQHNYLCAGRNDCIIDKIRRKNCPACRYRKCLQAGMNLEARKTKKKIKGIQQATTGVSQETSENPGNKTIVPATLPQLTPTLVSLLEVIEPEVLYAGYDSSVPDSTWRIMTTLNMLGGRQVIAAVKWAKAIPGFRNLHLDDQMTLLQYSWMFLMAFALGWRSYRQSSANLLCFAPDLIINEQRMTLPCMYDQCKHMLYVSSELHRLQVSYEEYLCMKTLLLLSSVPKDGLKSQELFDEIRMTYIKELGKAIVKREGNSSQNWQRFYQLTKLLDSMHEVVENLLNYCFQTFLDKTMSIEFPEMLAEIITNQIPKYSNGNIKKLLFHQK
Peroxisome proliferator-activated receptor gamma (Homo sapiens), sequence (P37231 whole entry, looked up): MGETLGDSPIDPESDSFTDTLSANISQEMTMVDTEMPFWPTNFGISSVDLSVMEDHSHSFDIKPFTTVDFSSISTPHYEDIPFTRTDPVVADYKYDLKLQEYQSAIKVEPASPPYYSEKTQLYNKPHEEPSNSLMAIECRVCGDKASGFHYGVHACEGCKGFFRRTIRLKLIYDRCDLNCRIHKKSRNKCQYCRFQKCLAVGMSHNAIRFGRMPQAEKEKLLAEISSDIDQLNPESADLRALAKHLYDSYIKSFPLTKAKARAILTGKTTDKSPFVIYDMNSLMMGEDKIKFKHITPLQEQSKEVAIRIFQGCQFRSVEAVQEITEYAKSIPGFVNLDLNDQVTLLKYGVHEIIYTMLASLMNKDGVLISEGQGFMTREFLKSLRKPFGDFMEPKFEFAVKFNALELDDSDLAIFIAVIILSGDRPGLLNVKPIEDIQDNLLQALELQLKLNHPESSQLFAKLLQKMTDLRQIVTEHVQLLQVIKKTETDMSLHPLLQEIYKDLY
Vitamin D3 receptor (Homo sapiens), sequence (P11473 whole entry, looked up): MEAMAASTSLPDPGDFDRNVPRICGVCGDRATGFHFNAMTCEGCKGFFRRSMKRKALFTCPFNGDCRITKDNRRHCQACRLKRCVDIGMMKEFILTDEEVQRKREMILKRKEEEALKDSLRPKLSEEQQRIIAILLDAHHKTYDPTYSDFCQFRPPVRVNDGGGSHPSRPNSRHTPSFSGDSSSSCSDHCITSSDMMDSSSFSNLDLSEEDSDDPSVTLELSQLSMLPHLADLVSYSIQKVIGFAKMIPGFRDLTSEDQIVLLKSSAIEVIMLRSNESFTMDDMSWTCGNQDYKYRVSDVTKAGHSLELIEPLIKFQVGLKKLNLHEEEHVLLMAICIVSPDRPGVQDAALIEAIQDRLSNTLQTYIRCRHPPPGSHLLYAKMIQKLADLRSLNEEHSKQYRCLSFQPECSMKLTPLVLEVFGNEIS
Peroxisome proliferator-activated receptor alpha (Homo sapiens), sequence (Q07869 whole entry, looked up, the tested form may be a part): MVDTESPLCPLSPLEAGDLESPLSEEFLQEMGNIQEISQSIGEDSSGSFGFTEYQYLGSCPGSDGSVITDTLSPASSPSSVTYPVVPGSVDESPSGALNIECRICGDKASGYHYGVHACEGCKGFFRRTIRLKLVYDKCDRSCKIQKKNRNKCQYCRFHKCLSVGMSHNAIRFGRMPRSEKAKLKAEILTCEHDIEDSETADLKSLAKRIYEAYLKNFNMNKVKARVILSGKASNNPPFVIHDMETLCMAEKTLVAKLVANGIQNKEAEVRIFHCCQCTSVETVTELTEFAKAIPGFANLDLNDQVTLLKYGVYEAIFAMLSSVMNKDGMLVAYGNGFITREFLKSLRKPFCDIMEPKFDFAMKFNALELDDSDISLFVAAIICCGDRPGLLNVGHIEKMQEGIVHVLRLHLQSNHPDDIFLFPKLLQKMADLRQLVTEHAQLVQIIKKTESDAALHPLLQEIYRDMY
Nuclear receptor subfamily 1 group I member 2 (Rattus norvegicus), sequence (Q9R1A7 whole entry, looked up): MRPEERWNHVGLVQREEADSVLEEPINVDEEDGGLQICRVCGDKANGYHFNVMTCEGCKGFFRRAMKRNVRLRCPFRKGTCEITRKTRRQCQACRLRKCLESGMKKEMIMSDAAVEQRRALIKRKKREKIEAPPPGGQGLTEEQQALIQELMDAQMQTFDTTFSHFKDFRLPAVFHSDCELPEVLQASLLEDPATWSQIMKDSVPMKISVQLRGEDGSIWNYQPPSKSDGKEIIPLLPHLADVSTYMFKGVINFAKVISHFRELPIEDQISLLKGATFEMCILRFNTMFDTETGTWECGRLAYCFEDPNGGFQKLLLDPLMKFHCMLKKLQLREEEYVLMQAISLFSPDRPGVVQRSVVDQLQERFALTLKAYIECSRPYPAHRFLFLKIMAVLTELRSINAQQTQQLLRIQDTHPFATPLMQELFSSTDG

With `CCCCCCCCCCCCN`, the activation in test [1] was -4.12% (inactive); in test [10] it was -7.19% (inactive); in [11], -1.82% (inactive); in test [12], -1.22% (inactive). For the same compound, the Potency result in [2], in test [5], in [7], in test [13] and in [16] was “inactive” in each case. Moreover, the max response is -18.4% in test [3]; 7.66% in test [6]; -2.37% in [8]; 5.24% (inactive) in [9]; -1.6% (inactive) in test [14]; -1.85% (inactive) in test [15]. For the same compound, in test [17], the max response is 0.146% (inactive). Moreover, the outcome in [4] and in test [18] was inactive.

Regarding `CCCCCCCCCCCC[N+](C)(C)C`, the activation in test [1] is -4.8% (inactive); in test [10], 12.8% (inactive); in test [11], -3.69% (inactive); in test [12], 9.5% (inactive). For the same compound, the Potency entry in test [2], in test [5], in test [7] and in test [16] was “inactive” throughout. Besides, the max response in [3] was -26.8%; in [8], 5.9%; in test [20] it was -0.842% (inactive); in [14], -23.2% (inactive); in test [15], -25.6% (inactive); in test [17] it was -11.2% (inactive). Further, the outcome in test [19] and in test [18] was inactive. Further, the Potency in [9] is 17.8 µM (active).

As to `CCC(O)OCCCOC` (stereo not drawn), the activation in test [1] is -7.43% (inactive); in [10], -2.25% (inactive); in test [11], 1.22% (inactive); in test [12], 0.32% (inactive). Moreover, the Potency result in test [2], in test [5], in [7], in test [13] and in test [16] was “inactive” each time. Also, the max response in test [3] was -0.797%; in test [6] it was -7.67%; in test [8] it was -12.7%; in test [9] it was 5.03% (inactive); in test [20], -1.52% (inactive); in test [14] it was 4.51% (inactive). The max response in [15] is -3.1% (inactive); in test [17] it was 1.86% (inactive). Also, the outcome in test [4], in test [19] and in test [18] was inactive.

Turning to `C1CCC2(CCCCO2)OC1`, the activation is -8.41% (inactive) in test [1] and 0.829% (inactive) in test [12]. For the same compound, the Potency result in test [2], in [7], in test [13] and in test [16] was “inactive” each time. Also, the max response is 51.5% in test [3]; -20.2% in test [6]; -9.54% in test [8]; -3.1% (inactive) in [9]; 0.092% (inactive) in test [20]; 2.39% (inactive) in test [14]. In addition, the max response in [17] is -2.06% (inactive). For the same compound, the result in test [4], in [19] and in [18] was inactive.

As to `CCCCCCCCCCCCCCCO`, the max response in test [3] is -44.9%; in test [6] it was -7.63%; in test [8], -3.46%; in test [9] it was -24% (inactive); in test [20], 0.401% (inactive); in test [14], -7.38% (inactive). In addition, the max response was -19.2% (inactive) in [15] and 3.48% (inactive) in test [17]. The outcome in test [4], in [19] and in [18] was inactive. Further, the Potency result in test [5], in [7], in test [13] and in test [16] was “inactive” in each case. For the same compound, the activation in [11] is -1.59% (inactive); in test [12], 2.17% (inactive).

Take `CO[Si](OC)(OC)c1ccccc1`: the activation in [1] is -5.49% (inactive); in test [10], -3.17% (inactive); in test [11], 0.204% (inactive); in test [12] it was 1.89% (inactive). Besides, the Potency result in test [2], in test [5], in [7], in test [13] and in test [16] was “inactive” each time. Also, the max response in [3] was 44.5%; in test [6], -13.7%; in test [8] it was -3.5%; in test [9], -6.99% (inactive); in test [20] it was -1.36% (inactive); in [14], -0.0462% (inactive). Besides, the max response in test [15] was -0.551% (inactive); in test [17], -6.78% (inactive). The outcome in [4], in [19] and in test [18] was inactive.
